Compound activity (PubChem)
Most compounds without a hit are left out; they make up all but 9.2% or so of the library.
FLuc counter: counter-screen for miR-21 project: firefly luciferase inhibitors or activators. P08659. AID 588342. purified FLuc, Km substrates, luminescence inhibition. Potency, µM (series often up to 57.5 µM), usual class: inhibitors. 360,000 compounds, 6.9% hits; note: nearly all actives have a fitted effect of over 55% in size
Target sequence (P08659 whole entry, looked up): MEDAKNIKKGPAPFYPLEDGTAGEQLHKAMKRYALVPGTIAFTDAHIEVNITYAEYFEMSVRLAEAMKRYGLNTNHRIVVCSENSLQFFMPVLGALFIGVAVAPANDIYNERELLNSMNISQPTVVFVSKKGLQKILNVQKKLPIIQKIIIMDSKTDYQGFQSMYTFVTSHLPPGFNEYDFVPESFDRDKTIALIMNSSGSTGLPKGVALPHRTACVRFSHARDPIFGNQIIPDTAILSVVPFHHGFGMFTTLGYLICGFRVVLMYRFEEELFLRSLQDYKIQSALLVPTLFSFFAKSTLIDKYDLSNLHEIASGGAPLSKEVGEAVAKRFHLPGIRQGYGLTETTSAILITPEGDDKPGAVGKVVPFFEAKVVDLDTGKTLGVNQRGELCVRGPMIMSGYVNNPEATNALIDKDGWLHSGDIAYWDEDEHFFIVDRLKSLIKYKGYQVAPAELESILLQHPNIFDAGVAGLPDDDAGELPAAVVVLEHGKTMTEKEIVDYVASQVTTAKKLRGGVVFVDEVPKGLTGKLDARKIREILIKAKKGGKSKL
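Purified P. pyralis luciferase, 10 nM final, with Km-level 10 uM D-luciferin and 10 uM ATP in 50 mM Tris acetate pH 7.5, 10 mM Mg acetate, 0.01% Tween-20, 0.05% BSA; 6-point qHTS titration about 60 µM downward; luminescence read.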
NPC1 promoter act: activators of NPC1 promoter; Huh7 NPC1 promoter luciferase reporter, 24 h; Potency, µM (titrated, usually from 9.22 µM), usual class: activators; 320,000 compounds, 2.4% hits; note: nearly all actives have a fitted effect of over 60% in size
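Readout is luciferase luminescence, reflecting NPC1 promoter activation in stably transfected Huh7 cells after 24 h compound exposure at 37 °C in reduced-serum medium with 10% FBS.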
SMN2 splice up: enhancers of SMN2 splice variant expression; HEK293 SMN2-luciferase splicing reporter, luminescence, 30-36 h; Potency, µM (top dose mostly 46.1 µM), most hits filed as activators; 210,000 compounds, 2.8% hits; AID 1458; note: nearly all actives have a fitted effect of over 55% in size
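qHTS luciferase splicing reporter: luminescence rises when SMN2 exon 7 is included in transfected HEK293 cells. Compound exposure lasted 30-36 h at 37C, with 4.5 mM final sodium butyrate as control, followed by a ONE-Glo read.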
ELG1 repair inh: ELG1-dependent DNA repair inhibition; Potency, µM (top dose mostly 46.1 µM), hits mostly inhibitors; AID 504467; 330,000 compounds, 2.3% hits; HEK293T ELG1-luciferase reporter, luminescence, 16 h; DNA damage induced by 5-fluorouridine; note: nearly all actives have a fitted effect of over 55% in size
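Quantitative HTS, concentration-response format. 2,000 cells/well co-treated with 5-fluorouridine and compound, 16 hr in 5% CO2 at 37 °C; ONE-Glo luminescence read after 30 min.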
Rab9 promoter act: activators of Rab9 promoter. Huh7 Rab9 promoter-luciferase reporter, luminescence, 24 h. Potency, µM (series often up to 9.22 µM), actives largely listed as activators. 320,000 compounds, 2.8% hits. AID 485297; note: nearly all actives have a fitted effect of over 60% in size
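Cells were plated at 1500 per well in reduced-serum medium with 10% FBS and left 2 h. Compound in DMSO was then added for 24 h at 37 °C. Reporter signal was read by luminescence after 10 min with luciferase detection reagent.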
ELG1 genotox: induces genotoxicity in HEK293T cells with luciferase-tagged ELG1; HEK293T ELG1-luciferase reporter, luminescence, 16 h; Potency, µM (highest dose often 46 µM), usual class: activators; 330,000 compounds, 1.3% hits; note: nearly all actives have a fitted effect of over 60% in size
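Step 1: seed 2,000 HEK293T ELG1-luciferase cells per well. Step 2: add compound or DMSO, incubate 16 hr at 37 °C. Step 3: ONE-Glo, 30 min at room temperature, read luminescence.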
Numbers stand for hits; – = inactive; ? = inconclusive; · = no result shown; [ ] = remark or other dose. Calls come from the whole dose curve; as a rule, active = well fitted curve in the direction sought with a large enough effect; inconclusive = small, poorly fitted or top-dose-only effect, or another doubt; inactive = no such curve, though single readings can be large; an effect the other way counts as inactive or inconclusive.

SMILES	FLuc counter	NPC1 promoter act	SMN2 splice up	ELG1 repair inh	Rab9 promoter act	ELG1 genotox
CN(Cc1ccon1)C(=O)c1ccc2nc(Cc3cccc(Cl)c3)oc2c1	–	–	·	–	–	–
O=C(NC(=S)NCC1CCCO1)c1ccc(Cl)cc1 (stereo unspecified)	?	–	?	?	–	?
Cc1ccccc1NC(=O)COC(=O)c1cc(S(=O)(=O)N2CCOCC2)ccc1C	–	–	·	–	–	–
COc1ccc(C(=O)Nc2cc(C)on2)c(OC)c1	11µM	3.2µM	·	?	3.2µM	?
COc1cc(/C=C(\C#N)c2nc3ccc(C)cc3[nH]2)c([N+](=O)[O-])cc1OC	–	–	–	?	–	–
COc1ccc(CN(CC2CCCO2)C(=O)CN2C(=O)COc3ccccc32)cc1OC (stereo unspecified)	–	–	–	12µM	–	–
CCCCOC(=O)c1ccc(Nc2ccc([N+](=O)[O-])cn2)cc1	–	–	–[1.84 µM]	–	–	–
CC(C)C(=O)Nc1ccc(C(=O)Nc2nnc(C(C)(C)C)s2)cc1	–	–	–	–	–	–
CN1CCN(C(=O)c2ccc(CS(=O)(=O)c3c(Cl)cccc3Cl)o2)CC1	–	–	–	–	–	–
CCOc1cc(C(=O)N(C)c2ccccc2)cc(OCC)c1OCC	–	–	–	–	–	–
CCOc1ccc2nc(N3CCN(C(=O)c4ccco4)CC3)sc2c1	21µM	·	·	·	·	·
Cc1cc(C)c(N=Cc2c(O)c3ccccc3oc2=O)c(C)c1	3.79µM	–	·	?	–	?
COC(=O)c1c(-c2ccccc2)csc1N1C(=O)Nc2ccccc2N1O	4.78µM	?	?	?	2.82µM	?
COC(=O)COc1ccc2cc(-c3ccccc3)c(=O)oc2c1	12µM	–	·	–	–	–[9.26 µM]
O=C(CSc1nc2ccccc2nc1Cc1ccc(Cl)cc1)N1CCN(c2ccccc2F)CC1	–	·	·	·	·	·
O=C(Nc1sc2c(c1C(=O)NCc1ccco1)CCCC2)c1cc(=O)c2cc(Cl)ccc2o1	–	·	–	·	·	·
N/C(=N\OC(=O)c1cccc(Br)c1)c1ccccc1	0.85µM	–	?	?	–	?
O=C(Nc1ccccn1)c1cc2ccccc2cc1O	2.39µM	3.55µM	·	?	3.98µM	2.31µM
Nc1nc(COc2ccc3ccccc3c2)cs1	12µM	·	–	·	·	·
CCn1c(C)cc(C=C2C(=O)c3ccccc3C2=O)c1C	0.477µM	?	?	?	?	?
CC(C)NC(=O)C1CCC(Cn2c(=O)c3sccc3n(CC(=O)NCc3ccccc3)c2=O)CC1 (stereo unspecified)	–	·	·	·	·	·
O=C(O)c1ccc(Cl)cc1NC(=O)C1CCCO1 (stereo unspecified)	–	·	–	·	·	·
Cc1cc(N/N=C/c2ccc(O)cc2O)nc(-n2nc(C)cc2C)n1	–	–	–	23µM	–	–
CCOC(=O)NNc1ccccc1	–	–	·	?	–	–
COc1ccc(-c2cc(=O)oc3cc(OCC(=O)NCC(O)c4ccccc4)ccc23)cc1 (stereo unspecified)	–	–	·	–	–	–
SMILES	FLuc counter	NPC1 promoter act	SMN2 splice up	ELG1 repair inh	Rab9 promoter act	ELG1 genotox
O=C(COc1ccc(Cl)cc1)N/N=C/c1cccc2cccnc12	–	–	·	?	–	–
CC(C)(C)Nc1nc(Cl)nc(Nc2ccccc2)n1	7.6µM	?	·	?	?	?
CCCCCCCCCCCCCCCCn1cc[n+](CC(C)=O)c1	–	–	–	–	–	–
O=C(/C=C\Nc1ccccn1)c1ccccc1	0.67µM	0.63µM	2µM	?	0.35µM	0.52µM
COc1ccccc1C(=O)Nc1cccnc1	–	–	·	–	–	–
CS(=O)(=O)N1CCN(c2nc(-c3ccccc3)cs2)CC1	?	–	–	?	–	?
CCOC(=O)CSc1nc2ccccc2c(=O)n1-c1ccc(C)cn1	–	–	·	–	–	–
CCOC(=O)C1CCCN(S(=O)(=O)c2cc(OCC(=O)NC3CCCCC3)c(C)cc2Cl)C1 (stereo unspecified)	–	–	–	21µM	–	–
Cc1cccn2cc(-c3cccc(NS(=O)(=O)c4ccc(Cl)c(Cl)c4)c3)nc12	9.53µM	·	–	·	·	·
COc1cc(/C=C2\SC(=S)N(CCC(=O)NCCc3ccccc3)C2=O)cc(OC)c1OC	–	–	·	–	–	–
Cc1ccc2[nH]c(=O)c(CN(CCN3CCOCC3)C(=O)Nc3ccccc3F)cc2c1	–	–	–	16µM	–	–
CC[C@]12CCCN3CCc4c(n(c5ccccc45)[C@@](O)(C(=O)OC)C1)[C@@H]32	–	–	·	?	–	16µM
COC(=O)c1ccc(/C=C/C(=O)c2ccc(OC)cc2)cc1	10.7µM	?	–	?	–	–
Cc1cc(=O)oc2cc(NC(=O)CN3C(=O)NC(C)(c4ccccc4)C3=O)ccc12 (stereo unspecified)	–	–	·	–	–	–
Cc1ccc(C)c(-n2nnc(C(=O)Nc3ccc(Br)cc3)c2C)c1	–	·	·	·	·	·
